Source: PubChem BioAssay
Only a selection was taken, and hits are over-represented in it overall.
STK33 inh: human STK33 kinase inhibition. inhibition, % at 12.5 µM. ADP-Glo luminescence, MBP substrate. 27,000 tested, 0.44% active; in the data active = inhibition above about 20%; inconclusive = no clear call, values can overlap the other calls
Target sequence (Q9BYT3 whole entry, looked up): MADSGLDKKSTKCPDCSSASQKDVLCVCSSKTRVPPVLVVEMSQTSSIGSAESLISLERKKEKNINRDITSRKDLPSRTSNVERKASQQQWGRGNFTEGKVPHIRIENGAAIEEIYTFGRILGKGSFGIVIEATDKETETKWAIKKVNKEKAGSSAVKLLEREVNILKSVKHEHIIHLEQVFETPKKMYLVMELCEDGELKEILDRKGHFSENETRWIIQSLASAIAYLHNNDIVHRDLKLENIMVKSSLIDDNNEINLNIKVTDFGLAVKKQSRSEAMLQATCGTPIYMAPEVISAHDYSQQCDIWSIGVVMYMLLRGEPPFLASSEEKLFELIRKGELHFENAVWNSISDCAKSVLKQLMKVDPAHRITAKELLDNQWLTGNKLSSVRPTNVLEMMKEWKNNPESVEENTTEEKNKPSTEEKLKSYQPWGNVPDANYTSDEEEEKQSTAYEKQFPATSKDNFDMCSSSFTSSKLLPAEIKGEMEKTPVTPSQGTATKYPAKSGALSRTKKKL
NOMO-1 viab: STK33 inhibitor candidate reducing NOMO-1 cell viability. 37,000 tested, 7.5% active. AID 2330. NOMO-1 AML viability, CellTiter-Glo luminescence, 72 h. inhibition, % (no concentration beside the values); in the data active = inhibition above about 80%; inconclusive = no clear call, values can overlap the other calls
PD-1 reverse act: reversal of PD-1 mediated T-cell inhibition. primary human CD4 T cells, PD-L1 beads, CellTiter-Glo 96 h. activation, % (concentration not given with the values). 29,000 tested, under 10 active. AID 2316; call rule not given here
Hits are given with their value; – = inactive; ? = inconclusive; · = no result shown; ! = not active in a repeat.

SMILES	STK33 inh	NOMO-1 viab	PD-1 reverse act
O=C(NC1CCCC1)c1c(NC(=O)c2cc(-c3cccnc3)nc3ccccc23)sc2c1CCCC2	–	–	·
COc1cc(/C=C/C=O)cc(OC)c1OC	–	–	–
FC(F)(F)c1ccc(-c2n[nH]c(=S)s2)nc1	–	–	–
Cc1ccc(S(=O)(=O)Nc2ccc3c(c2)C(=O)N([C@@H](C)CO)C[C@@H](C)[C@@H](CN(C)Cc2ccc(C(F)(F)F)cc2)O3)cc1	–	97.7	–
Cc1sc2ncnc(SCC(=O)c3cc(Cl)sc3Cl)c2c1C	–	–	–
C[C@@H]1CN([C@@H](C)CO)C(=O)c2cc(NC(=O)Nc3ccc(C(F)(F)F)cc3)ccc2O[C@@H]1CN(C)CC1CCCCC1	–	118	–
COC(=O)c1ccccc1NC(=O)COc1ccc2ccccc2c1Br	–	84	–
C[C@H](CO)N1C[C@H](C)[C@H](CN(C)Cc2ccc(Oc3ccccc3)cc2)Oc2ccc(NC(=O)Nc3ccccc3)cc2CC1=O	–	–	–
CC(=O)Nc1ccc(NC(=O)CN(c2cc(C(F)(F)F)ccc2Cl)S(C)(=O)=O)cc1	–	–	–
Cc1c(C(=O)N(C)C)sc(NC(=O)c2cc(-c3ccccn3)nc3ccc(Cl)cc23)c1C#N	–	–	·
Clc1ccc(-c2ncc3ccccn23)cc1	·	129.2	–
CC(C)(C)OC(=O)N1C(N)=C(C#N)C2(CCOCC2)c2[nH]c(C(F)(F)F)nc21	·	–	–
COc1ccc(Cl)cc1NC(=O)CSc1nnc(-c2ccccc2)n1C	–	–	–
C[C@@H]1CN([C@H](C)CO)C(=O)Cc2cc(NC(=O)C3CCCCC3)ccc2O[C@H]1CN(C)Cc1ccc(Oc2ccccc2)cc1	–	81	·
CCC(=O)c1ccc(OC)cc1OC	·	–	–
COc1ccc(S(=O)(=O)Nc2cccc3c2O[C@H](CN(C)Cc2ccc(C(F)(F)F)cc2)[C@H](C)CN([C@@H](C)CO)C3=O)cc1	·	–	–
C[C@@H]1CN([C@@H](C)CO)C(=O)c2cc(N(C)C)ccc2O[C@H]1CN(C)Cc1ccc(Oc2ccccc2)cc1	·	–	–
COCCCNC(=O)[C@@]1(Sc2ccc(C)cc2)CC(=O)N(C2CCCCC2)[C@@H]1c1ccc(CO)cc1I	–	·	·
Cc1ccc(Oc2ccc(C)c(C)c2)cc1C	·	–	–
CN1CCc2cccc3c2[C@H]1Cc1ccc(O)c(O)c1-3	24.0	112.9	·
CC1=CC(=O)C2C(C)(C)CCC[C@]2(C)[C@@]1(O)CCc1ccoc1 (some centres undefined)	–	96	·
CCCCCCCCC[C@@H](O)CC(=O)CCc1ccc(O)c(OC)c1	–	91.8	–
CCC(Sc1nnc(-c2ccc([N+](=O)[O-])cc2)n1C)C(=O)Nc1ccc(Br)cc1 (centres undefined)	–	–	–
COc1ccc(NC(=O)Nc2ccc3c(c2)CC(=O)N([C@H](C)CO)C[C@@H](C)[C@H](CN(C)Cc2ccc(Cl)c(Cl)c2)O3)cc1	·	85	·
O=C1c2nc3cc(-c4ccccc4)[nH]n3c(=O)c2CN1C1CCCCC1	·	–	–
SMILES	STK33 inh	NOMO-1 viab	PD-1 reverse act
C[C@H](CO)N1C[C@H](C)[C@H](CN(C)S(=O)(=O)c2ccc(Cl)cc2)Oc2c(NC(=O)Nc3ccc(F)cc3)cccc2C1=O	·	93	–
CS(=O)(=O)N(CC(=O)Nc1c(F)cccc1F)C1CCCCC1	–	–	–
C[C@@H]1CN([C@@H](C)CO)C(=O)c2cc(NS(=O)(=O)c3ccc(Cl)cc3)ccc2O[C@@H]1CN(C)Cc1ccc(C(F)(F)F)cc1	·	123	–
O=C(NC(=S)Nc1ccccc1-c1nc2ccccc2s1)c1ccco1	–	–	·
Cc1cccc(NC(=O)C(=O)NCCCO)c1	–	–	–
COc1cccc(Cc2nnc(-c3ccc(-c4cccs4)s3)o2)c1	·	–	–
O=C(CSc1n[nH]c(-c2ccccc2Cl)n1)c1ccc(O)c(O)c1	–	–	·
Cc1ccc([N+](=O)[O-])cc1N(CC(=O)Nc1ccc(Cl)cc1)S(C)(=O)=O	–	–	·
O=C1/C(=C/c2ccc(-c3nn[nH]n3)cc2)C(c2ccccc2)Oc2ccccc21 (centres undefined)	–	–	–
CCn1c(SCC(=O)Nc2cccc(SC)c2)nnc1-c1ccccc1Cl	–	–	–
CC(C)Cn1c(=O)c2cc3c(=O)n(CC(C)C)c(=O)c3c(C(=O)c3ccc(Cl)cc3)c2c1=O	·	–	–
COc1cc(Br)cc2cc(C(=O)NCCCN3CCOCC3)c(=O)oc12	–	–	–
O=C(CSc1nc2ccc(NC(=O)c3ccccc3F)cc2s1)c1cccc([N+](=O)[O-])c1	–	–	·
Cc1ccc(C(C)C)c(OC(=O)CS(=O)c2ccc(C(F)(F)F)cc2[N+](=O)[O-])c1 (centres undefined)	–	130	–
COc1ccc(NC(=O)Nc2ccc(OC)c(OC)c2)cc1OC	·	–	–
C[C@H]1CN([C@@H](C)CO)C(=O)Cc2cc(NC(=O)CCCCCC(=O)Nc3ccccc3N)ccc2O[C@H]1CN(C)C	·	?	–
Cc1ccc(S(=O)(=O)Nc2ccc3c(c2)C(=O)N([C@H](C)CO)C[C@@H](C)[C@@H](CN(C)Cc2ccc(C(F)(F)F)cc2)O3)cc1	·	122	–
O=C(NCc1ccccn1)C(=O)Nc1ccccc1F	–	–	–
O=C1CCC(c2ccccc2)C(=O)C1C(=O)c1ccc(Cl)cc1Cl (centres undefined)	·	–	–
C[C@@H]1CN([C@H](C)CO)C(=O)c2cc(NC(=O)Nc3ccc(F)cc3)ccc2O[C@@H]1CN(C)CC1CCCCC1	·	–	·
CC(=O)c1ccc(NC(=O)CN(C)S(=O)(=O)c2ccc(Br)cc2)cc1	–	–	–
CSc1ccccc1NC(=O)CN(c1cccc(F)c1)S(C)(=O)=O	–	–	–
O=c1c(Cc2cc(Cl)cc(Cl)c2O)c(O)nc2n1CCCS2	·	–	–
Fc1ccc(C(c2ccc(F)cc2)N2CCN(C/C=C/c3ccccc3)CC2)cc1	–	115.7!	–
C[C@H](CO)N1C[C@H](C)[C@H](CN(C)Cc2ccc(Oc3ccccc3)cc2)Oc2ccc(NC(=O)Cc3ccccc3)cc2CC1=O	–	116	·
SMILES	STK33 inh	NOMO-1 viab	PD-1 reverse act
Cc1ccnc(NC(c2ccc([N+](=O)[O-])cc2)c2ccc3ccc(C)nc3c2O)c1 (centres undefined)	–	118	·
CS(=O)(=O)N(CC(=O)Nc1ccc(Br)cc1F)c1ccccc1Cl	–	–	–
CC(C)(C)c1cc(C(C)(C)C)c2oc(C(=O)O)cc(=O)c2c1	·	–	–
O=C(COc1ccc([N+](=O)[O-])cc1)Nc1cc(Cl)ccc1O	–	–	–
COc1ccc(CC(=O)N(CC#N)CC#N)cc1OC	·	–	–
COc1ccc(-c2cc(-c3cccs3)nc(SC(C(=O)O)c3ccccc3)c2C#N)cc1 (centres undefined)	–	91.9	–
O=C(CN(C1CCCCC1)S(=O)(=O)c1ccc(F)cc1)Nc1cc(Cl)ccc1Cl	–	–	·
O=C(Oc1ccc2cc(OC(=O)c3ccccc3)ccc2c1)c1ccccc1	·	–	–
N#CC1=C(SCC(=O)c2ccc(F)cc2)NC2(CCCC2)C(C#N)C1=O (centres undefined)	·	–	–
